In PubChem BioAssay (NCI):
About 83,000 compounds went through this panel and 20% of them were active in at least one assay; those are over-represented in the sample as a whole.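 Interpretation: 100, growth as untreated; towards 0, rising growth inhibition; 0, no net growth; 0 to -100, cell death. Compounds scoring below 10 were considered active.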 Active and inactive are the calls of the source.

Tests used:
Assay in all cases: NCI-60 one-dose screen, 48 h (100 = growth as untreated, 0 = no growth, -100 = all killed)
Conditions in all cases: 10 µM unless noted
NCI-H23 lung = system: NCI-H23 lung
NCI-H226 lung = system: NCI-H226 lung
NCI-H322M lung = system: NCI-H322M lung
HOP-62 NSCLC = system: HOP-62 NSCLC
NCI-H460 lung = system: NCI-H460 lung
NCI-H522 lung = system: NCI-H522 lung
A549/ATCC NSCLC = system: A549/ATCC NSCLC
786-0 renal = system: 786-0 renal
COLO 205 colon = system: COLO 205 colon
DU-145 prostate = system: DU-145 prostate
K-562 leukemia = system: K-562 leukemia
MALME-3M melanoma = system: MALME-3M melanoma
MDA-MB-231 breast = system: MDA-MB-231 breast
RXF 393 renal = system: RXF 393 renal
SF-268 CNS = system: SF-268 CNS
SF-295 CNS = system: SF-295 CNS
SF-539 CNS = system: SF-539 CNS
UACC-257 melanoma = system: UACC-257 melanoma
M14 melanoma = system: M14 melanoma

Measured: growth

CCCCCCCCCCCCNC(=O)[C@H]1CSC(c2ccsc2)N1 (stereo partly specified)
inactive: NCI-H522 lung 32.7% | A549/ATCC NSCLC 63.7% | COLO 205 colon 84%
active: NCI-H23 lung -52.9% | NCI-H226 lung -74.1% | NCI-H322M lung 3.58% | HOP-62 NSCLC -94.7% | NCI-H460 lung -80.1% | 786-0 renal -94.8% | DU-145 prostate -85.8% | K-562 leukemia -57% | MALME-3M melanoma -69.9% | MDA-MB-231 breast -80.5% | RXF 393 renal -93.2% | SF-268 CNS -77.1% | SF-295 CNS -29.9% | SF-539 CNS -89.2% | UACC-257 melanoma -87.2% | M14 melanoma -77.5%

Brc1cccc(-c2cc(-c3ccc4c(c3)OCCCO4)[nH]n2)c1
inactive: NCI-H23 lung 66.2% [25 µM] | NCI-H226 lung 72% [25 µM] | NCI-H322M lung 68% [25 µM] | HOP-62 NSCLC 53% [25 µM] | NCI-H460 lung 16% [25 µM] | A549/ATCC NSCLC 44.4% [25 µM] | 786-0 renal 85.2% [25 µM] | COLO 205 colon 36.3% [25 µM] | DU-145 prostate 69.3% [25 µM] | K-562 leukemia 17.4% [25 µM] | MALME-3M melanoma 52.9% [25 µM] | MDA-MB-231 breast 49.4% [25 µM] | RXF 393 renal 82.4% [25 µM] | SF-268 CNS 68.8% [25 µM] | SF-295 CNS 62.3% [25 µM] | SF-539 CNS 77.1% [25 µM] | UACC-257 melanoma 96.7% [25 µM] | M14 melanoma 49.6% [25 µM]
active: NCI-H522 lung 2.15% [25 µM]

N=C(N)c1ccc(-c2cc(Cl)cc(Cl)c2)cn1
inactive: NCI-H23 lung 97.6% | NCI-H226 lung 82.4% | NCI-H322M lung 94% | HOP-62 NSCLC 91.6% | NCI-H460 lung 96.9% | NCI-H522 lung 90.1% | A549/ATCC NSCLC 93.9% | 786-0 renal 95.3% | COLO 205 colon 19.5% | DU-145 prostate 99.5% | K-562 leukemia 17.5% | MALME-3M melanoma 95.8% | MDA-MB-231 breast 85.6% | RXF 393 renal 41.5% | SF-268 CNS 84.9% | SF-295 CNS 98.2% | SF-539 CNS 89.6% | UACC-257 melanoma 102% | M14 melanoma 96.4%

C=C1C(=O)O[C@H]2[C@H]1CC/C(Cn1cc(CNC(=O)Cc3cn(C(=O)c4ccc(Cl)cc4)c4ccc(OC)cc34)nn1)=C\CC[C@@]1(C)O[C@@H]21
inactive: NCI-H23 lung 19.7% | NCI-H226 lung 70.9% | NCI-H322M lung 88.3% | HOP-62 NSCLC 78.6% | NCI-H460 lung 88.5% | A549/ATCC NSCLC 68.4% | DU-145 prostate 31.9% | SF-295 CNS 83.5% | UACC-257 melanoma 10.4%
active: NCI-H522 lung -50.7% | 786-0 renal -82.7% | COLO 205 colon -74% | K-562 leukemia -22.6% | MALME-3M melanoma -76.1% | MDA-MB-231 breast -24.1% | RXF 393 renal -61.3% | SF-268 CNS 9.83% | SF-539 CNS -83.7% | M14 melanoma -32.4%

C/C(=N/NC(=S)Nc1ccccc1)c1nc2ccc(Cl)cc2[nH]1
active: NCI-H23 lung -45.3% | NCI-H226 lung -42.4% | NCI-H322M lung -40.4% | HOP-62 NSCLC -97.1% | NCI-H460 lung -66.6% | NCI-H522 lung -93.4% | A549/ATCC NSCLC -10.9% | 786-0 renal -47.6% | COLO 205 colon -89.3% | DU-145 prostate -99.1% | K-562 leukemia -9.4% | MALME-3M melanoma -74% | MDA-MB-231 breast -21.4% | RXF 393 renal -91.5% | SF-268 CNS -89.6% | SF-295 CNS -58.6% | SF-539 CNS -72.1% | UACC-257 melanoma -94.9%

Nc1cccc(-c2nc3sccn3c2-c2ccnc(NCCCNS(=O)(=O)c3cccc4ccccc34)n2)c1
inactive: NCI-H23 lung 44.3% | NCI-H226 lung 29.8% | NCI-H322M lung 63.5% | HOP-62 NSCLC 64.3% | NCI-H460 lung 35.5% | NCI-H522 lung 34.9% | A549/ATCC NSCLC 39.2% | 786-0 renal 53.9% | COLO 205 colon 24.1% | DU-145 prostate 47.9% | K-562 leukemia 22.6% | MALME-3M melanoma 62.2% | MDA-MB-231 breast 39.5% | RXF 393 renal 57.4% | SF-268 CNS 49.2% | SF-295 CNS 38.3% | SF-539 CNS 65.9% | UACC-257 melanoma 47.9% | M14 melanoma 43.8%

CC(C)(C)OC(=O)NC(CSCc1ccccc1)C(=O)ON1C(=O)CCC1=O (stereo unspecified)
inactive: NCI-H23 lung 94.3% | NCI-H226 lung 110% | NCI-H322M lung 131% | HOP-62 NSCLC 105% | NCI-H460 lung 111% | NCI-H522 lung 91.5% | A549/ATCC NSCLC 106% | 786-0 renal 114% | COLO 205 colon 112% | DU-145 prostate 112% | K-562 leukemia 100% | MALME-3M melanoma 101% | MDA-MB-231 breast 111% | RXF 393 renal 124% | SF-268 CNS 102% | SF-295 CNS 124% | SF-539 CNS 99.5% | UACC-257 melanoma 99.8% | M14 melanoma 104%

COc1ccc(Nc2nn3c(C)cc(C)nc3c2C(=O)Nc2ccc(C)cc2)c(OC)c1
inactive: NCI-H23 lung 92.7% | NCI-H226 lung 101% | NCI-H322M lung 92.8% | HOP-62 NSCLC 85.8% | NCI-H460 lung 101% | NCI-H522 lung 88.6% | A549/ATCC NSCLC 93.5% | 786-0 renal 90.9% | COLO 205 colon 98.7% | DU-145 prostate 113% | K-562 leukemia 108% | MALME-3M melanoma 124% | MDA-MB-231 breast 108% | RXF 393 renal 107% | SF-268 CNS 100% | SF-295 CNS 107% | SF-539 CNS 102% | UACC-257 melanoma 98.6% | M14 melanoma 101%
